Screens deposited in PubChem by The Scripps Research Institute Molecular Screening Center.
FBW7 activator: FBW7 E3 ligase activators, primary screen, biochemical, AlphaScreen, human; F-box/WD repeat-containing protein 7 (Homo sapiens), Q969H0; AlphaScreen FBW7–phospho-cyclin E peptide binding, activator screen; normalized activity (activation), % at 26.1 µM; 0.13% of 650,000 active; AID 1259310, 2017; in the data active = normalized activity above about 1.9%;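 also: purified mutant Fbw7 with reduced substrate affinity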
TEAD-YAP inh: TEAD-YAP interaction inhibition, primary screen, TEAD-YAP interaction inhibitor project, luminescence, HEK-TIYL cells. 1.4% of 640,000 active. TEAD-Gal4/YAP UAS-luciferase luminescence. inhibition, % at 9.12 µM; in the data active = inhibition above about 32%
MITF primary: MITF inhibitors, primary screen, biochemical, AlphaScreen, human; AlphaScreen MITF homodimerization, bead proximity signal; AID 1259374, 2018; Microphthalmia-associated transcription factor (Homo sapiens), O75030; 0.91% of 650,000 active; inhibition, % at 2.6 µM; in the data active = inhibition above about 50%
Target sequence (O75030 whole entry, looked up): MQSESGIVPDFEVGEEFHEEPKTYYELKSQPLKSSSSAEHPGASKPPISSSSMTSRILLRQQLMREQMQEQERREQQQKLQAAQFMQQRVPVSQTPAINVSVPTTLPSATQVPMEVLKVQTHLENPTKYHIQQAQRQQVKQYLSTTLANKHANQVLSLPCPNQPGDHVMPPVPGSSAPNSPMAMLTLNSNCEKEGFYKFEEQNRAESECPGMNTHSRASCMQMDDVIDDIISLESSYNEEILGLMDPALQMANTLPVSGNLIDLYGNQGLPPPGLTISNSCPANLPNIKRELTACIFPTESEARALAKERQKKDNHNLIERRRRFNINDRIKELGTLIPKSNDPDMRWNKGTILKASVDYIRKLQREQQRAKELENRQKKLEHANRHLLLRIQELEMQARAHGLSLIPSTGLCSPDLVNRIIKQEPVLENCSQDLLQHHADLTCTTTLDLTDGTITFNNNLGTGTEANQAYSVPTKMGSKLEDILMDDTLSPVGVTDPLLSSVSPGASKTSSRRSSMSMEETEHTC
GPR151 activ: activators of human GPR151, primary screen, cell-based, PathHunter beta-arrestin, luminescence; PathHunter beta-arrestin GPR151 cells; activation, % at 11.2 µM; 1% of 650,000 active; in the data active = activation above about 4.9%
A number is an active result; – = inactive; · = not tested or not shown. Shown are actives, neighbours in structure and some others; about 3.4% of the full set was active somewhere.

SMILES	FBW7 activator	TEAD-YAP inh	MITF primary	GPR151 activ
COc1ccc(/C=C/c2nc3ccc([N+](=O)[O-])cc3s2)cc1O	–	–	–	–
CC(=O)c1cccc(-c2nc(NCCCN3CCCC3=O)c3ncn(CCN4CCCC4=O)c3n2)c1	–	–	–	–
CC1Cc2ccccc2N1C(=O)CNCCN(C)C (centres undefined)	–	–	–	–
Nc1nc(SCC(=O)Nc2ccccc2F)[nH]c(=O)c1NC(=O)c1cccs1	–	–	–	–
N#CC1=C(N)OC2=C(C(=O)CCC2)C1c1cccc(Cl)c1Cl (centres undefined)	–	–	–	–
O=C(CSc1nc2ccccc2[nH]1)Nc1ccc(Cl)cn1	–	75	–	–
CNc1c(C)ccc2c1C(=O)c1ccccc1C2=O	–	–	84	–
C[C@H]1CC[C@H]2C(=O)O[C@H](CO)CN2[C@@H]1c1ccc(Br)cc1	–	·	–	–
COc1ccc(N2CCN(C(=O)c3ccc(CS(=O)c4ccc(C)cc4)o3)CC2)cc1 (centres undefined)	–	56	–	–
CCCN1CCN(C(=O)c2ccc(C)s2)CCC1=O	–	–	–	–
Cc1cccn2c(=O)c3cc(C(=O)NC4CCCCC4)c(=N)n(CCCn4ccnc4)c3nc12	2.1	–	–	–
CCC(C)Nc1c(-c2ccc(C)cc2)c(=O)c1=O (centres undefined)	–	–	–	–
COc1ccc(N2CCCn3c2nc2c3c(=O)n(Cc3cccc(C)c3)c(=O)n2C)c(OC)c1	–	–	–	–
CC(C)CCOC(=O)C[N+](C)(C)CCOC1CC2CCC1(C)C2(C)C (centres undefined)	–	37	–	–
Cc1cc(OS(=O)(=O)c2ccc(F)cc2)c(C)cc1CN1CCOCC1	–	–	–	–
Cc1ccc(S(=O)(=O)c2c(O)cc(C)c(NS(=O)(=O)c3ccc(Br)cc3)c2C)cc1	–	–	63.4	–
COC(CN(C)C1=NC(=O)/C(=C\c2ccc(SC)cc2)S1)OC	–	42	–	–
CC(=O)Nc1n[nH]c(-c2ccc(C)cc2)n1	–	–	–	–
Nc1ccc2oc(-c3ccc(O)c(Br)c3)nc2c1	–	59	–	–
NC(=O)c1cccc2c1NC(c1cccc([N+](=O)[O-])c1)C1CC=CC21 (centres undefined)	–	–	–	–
COc1cccc(C(=O)Nc2ccc(OC(C)C)cc2)c1	–	75	–	–
COc1ccc(-c2nc(Nc3ccc(N4CCOCC4)cc3)c3ncn(-c4ccsc4)c3n2)cn1	–	45	–	–
CC(C)CC(=O)Nc1nc(-c2ccc3c(c2)CCN3C(=O)C2CC2)cs1	–	–	–	–
COc1ccc2nc(NC(=O)c3ccccc3)sc2c1	–	43	–	–
COc1ccccc1NC(=O)C1=C(C)NC(SCC(=O)Nc2ccccc2)=C(C#N)C1c1ccco1 (centres undefined)	–	–	–	–
SMILES	FBW7 activator	TEAD-YAP inh	MITF primary	GPR151 activ
COc1ccccc1C(=O)Nc1cnc2ccccc2c1	–	–	–	–
O=C(/C=C/c1ccccc1[N+](=O)[O-])N1CCCC1	–	–	–	–
CCCCCN1/C(=C\C=C\c2n(CCCC)c3cc(Cl)c(Cl)cc3[n+]2CCCCC)N(CCCC)c2cc(Cl)c(Cl)cc21	–	44	–	–
CC1=CC(C)(C)N(S(=O)(=O)c2ccc(F)cc2)c2ccc(C)cc21	–	44	–	–
COc1ccc(-c2nc(NCCc3ccc(O)cc3)c3ncn(C(C)C)c3n2)cc1	–	61.4	–	–
O=C1CCCN1CCCNc1nc(N2CCN(c3ccccn3)CC2)nc2c1ncn2-c1ccccc1	–	56	–	–
COc1cccc(OC)c1OCC(O)CN1CCN(c2ccccn2)CC1 (centres undefined)	–	–	–	–
O=C1NC(c2cc3c(cc2Cl)OCO3)Nc2ccccc21 (centres undefined)	–	51	–	–
COc1ccc(CCNc2nc(Nc3ccc4ncccc4c3)nc3nc[nH]c23)cc1	–	50	–	–
CNC(=O)/C(C#N)=C/c1ccc(-c2ccc(Br)cc2)o1	–	–	–	–
O=Cc1ccc(OC(=O)c2ccc(F)cc2)c(Br)c1	–	–	–	–
CC(NC(=O)COC(=O)c1ccc(N)c([N+](=O)[O-])c1)C12CC3CC(CC(C3)C1)C2 (centres undefined)	–	–	–	–
Cc1ccc(-c2nnc(N)s2)cc1	–	–	–	–
O=C(Nc1ccc2c(c1)CN(C(=O)c1csnn1)CC2)c1ccc(C(F)(F)F)cc1	–	33	–	–
CCC1CCc2c(sc(NC(=O)/C=C/c3ccco3)c2C(N)=O)C1 (centres undefined)	–	–	–	–
c1cnc(SCCCOc2ccc3ccccc3c2)nc1	–	–	–	–
CC1CCCCC1NC(=O)C(Cc1ccccc1)NS(=O)(=O)c1ccc(Br)cc1 (centres undefined)	–	–	–	–
COc1ccc(CCNc2nc(-c3ccc(OC)nc3)nc3c2ncn3-c2ccsc2)cc1	–	46.1	–	–
Cc1nc(C)n(-c2ccc(Nc3ncc4ccc(-c5cnn(C)c5)nc4n3)cc2)n1	–	72	–	–
COc1ccc(C2(O)CSC3=C(C#N)C(c4cccc(Cl)c4)CC(=O)N32)cc1OC (centres undefined)	–	–	–	–
O=C(COc1ccc(F)cc1F)N1CCc2ccccc21	–	–	–	–
Cc1ccc(-c2cccc3cnc(Nc4cccc(C(=O)N5CCN(C)CC5)c4)nc23)cn1	–	33	–	–
Cc1ccc(C)c(CSc2nc3ccsc3c(=O)n2CCCCC(=O)O)c1	–	57.4	–	–
O=c1c2c3c(sc2[nH]c(=S)n1-c1ccccc1)CCC3	–	–	–	–
COc1ccc(C(=O)c2ccc(Br)c([N+](=O)[O-])c2)cc1C	–	65	–	–
SMILES	FBW7 activator	TEAD-YAP inh	MITF primary	GPR151 activ
O=C1NC(=O)N(Cc2ccco2)C(=O)/C1=C\C=C\c1ccccc1	–	–	54	–
Cc1ccc(S(=O)(=O)Nc2ccccc2C(=O)Nc2nc3ccc(Cl)cc3s2)cc1	–	–	–	–
COc1ccccc1CNc1ncnc2sc(C)cc12	–	32.4	–	–
O=C(c1ccccn1)N1CCN(C(=O)c2ccccn2)CC1	–	–	–	–
CCOc1cc(C)c(/C=C2\SC(=O)N(CC(=O)N3CCOCC3)C2=O)cc1C(C)C	–	–	–	–
Cn1cc(CNC(=O)C2CC=CCC2C(=O)O)cn1 (centres undefined)	–	–	–	–
CCOC(=O)c1ccc2nc(C)cc(Nc3cccc(O)c3)c2c1	–	75	–	–
